Unmarked numbers belong to inactive results.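 How the source made its calls: active = MAPPIT score above the 99th percentile of random reference set scores in the same batch; inactive = at or below it.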
What was measured:
Assay in all cases: MAPPIT interaction score (arbitrary units); higher = stronger binary interaction signal, active = hit call of the paper
CG13510 = conditions: MAPPIT configuration: N-N; pair source set: Lit-BS-16
CG13840 = conditions: MAPPIT configuration: N-N; pair source set: Curagen_low_conf
CG5674 = conditions: MAPPIT configuration: N-N; pair source set: screen_2
Klp98A = conditions: MAPPIT configuration: N-N; pair source set: screen_1
Rpn13 = conditions: MAPPIT configuration: N-N; pair source set: screen_2
CG13901 = conditions: MAPPIT configuration: N-N; pair source set: Finley_Y2H
CG5862 = conditions: MAPPIT configuration: N-N; pair source set: Curagen_high_conf
RpLP1 = conditions: MAPPIT configuration: N-N; pair source set: Curagen_low_conf
CG13058 = conditions: pair source set: RRS
CG13494 = conditions: MAPPIT configuration: N-C; pair source set: screen_3
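Further: HEK293T cells with Epo stimulation, STAT-responsive firefly luciferase reporter, fold induction versus unstimulated cells divided by the larger fold induction of two negative controls lacking either bait or prey.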

B1: Grip75 (protein)
chain: MIHDLLLACRSHNPEQLGIKAFNETTVIDQFIHPCEREIFMDIIKIIKVYQEVEQFTHSSGRKSDTHGELPDSLHGYYLLNLAKGIEMALEEYYAEIGRLEKYCLGNERNSLSYVYNALYAKFPLLVFMRNLITEIHVLNLRGCVLLHNLHQQCEHGDIQLEKAIKIIMKPVKNAFFSSLAHWLLFGVIDDVHSEFFIKFTPTDAVDGSSFSKSATCSLLSAEKNPEDYIWQYEVNMSQLPGFFSIVLAEKVLFVGQTVLVFKMGRNVKVKNKTDPLAAKLAELDSDDIYQLWSGRESEFFKMVVDLSNEDTINVFRLEKVIIDIKNYVSARLSEIAVNEVDLERQMGLIKDFFLLGRGEFYLEFCSQMVGTMETYREERFKNVTRSFELAATVTGITDDLDKFSLICQRSTSEPDDTSDFNFLQGLSLKYEYEWPLNLLFSPTTIERYNNIFRFLLIIRTYQYEIQRVWAKQTWRAKSAKDVPPNNKIITLRNYLMFFLNNMQYYIQVDVLESQFGILMNVIKSRSDFEVIQRAHTVFLANVLSHCFLLNESETQLNVTGSQNRNPIYGTLLKLFGICEKFAHMTQTKDPSDDLEDEVDQLNESFGVQIASLIQLLVDVKSASCLGPLSQLLLRLDFNCWFSASHNTSA
MAPPIT interaction score (CG13510): 0.427

B2: sina (protein)
chain: MSNKINPKRREPTAAAAGAGATGVATNTSTSTGSSSAGNTSSANTSSSSSSSLSSAGGGDAGMSADLTSLFECPVCFDYVLPPILQCSSGHLVCVSCRSKLTCCPTCRGPLANIRNLAMEKVASNVKFPCKHSGYGCTASLVYTEKTEHEETCECRPYLCPCPGASCKWQGPLDLVMQHLMMSHKSITTLQGEDIVFLATDINLPGAVDWVMMQSCFGHHFMLVLEKQEKYDGHQQFFAIVQLIGSRKEAENFVYRLELNGNRRRLTWEAMPRSIHEGVASAIHNSDCLVFDTSIAQLFADNGNLGINVTISLV
MAPPIT interaction score (CG13840): -0.135 | MAPPIT interaction score (CG5674): -0.0161 | MAPPIT interaction score (Klp98A): 0.0642 | MAPPIT interaction score (Rpn13): 0.72

B3: Ufl1 (protein)
chain: MGSDWDEIKRLAADFQKAQLTSTLQKLSERNCVEIVTLLLEKQMLEVVFTNDGKEYITPDHLEREIQDELYVNGGRANLVEVSKTLNVDLSRIELLAERISAENQSVHLVLGQLIDEDYISHIAQEINEKLVQRGEVSISELASQFDLPSDFLQHDVVEKHLGKIIKGRQDASNPRVFFTQAYIQRCKAKIRGALAAITRPINVAVILQKIGVQEKIFYSLLDEIAPAGQVTSKQANSQYVPHIYAKTQADWVNSFYKQNSFLEYDAIQKLGISDAKSYIRKQFPNEEFLYLKRVALGARLVELTVVTALNECSATKQYLDLTTILPSNLSEEDIEEVFSTIMAQKHSNPSNFVYLDGIVFSQPYLAQLVQPCQALAESQAKAAIDGGVYQQYIVEKTLAQKGNVSTQELEDEGKVDKRDERRKKASSGKAGGGAQGRETKTKSTKKHQRGKAAAQFDSDDEDDAQQGSRGGGGASKKAVKPLELVKTADIVKLITASLEEEGLEHLSKSIASLYTNQFNQTALARAQELFEATPQTNRRQTHAAIQDRINTLLIDIRLYEKGLKLFPQDTQTQLVKYLLKSLGNEICNELSLYVASECNLTVKNTNLNVDQRNKLAQECEAQYRAALLEQNKALNKSIDDFELATETVLKTCSMIIKKVDKKKDRLLIADHKKKLQKQLLECNEPALLLHLAALILFTTITGSILHASGKFVSAILQHIRGSLNEDQNALLLRYHDLVLQVLQAIPDSNESKLANEHLQTMQNQVVELAQNFSRASISKAD
MAPPIT interaction score (CG13901): 1.55 | MAPPIT interaction score (CG5862): -0.395 | MAPPIT interaction score (RpLP1): -0.273

B4: Fdx2 (protein)
chain: MLVINSCRAASRLALRSLNLRSPIATRTFSTGLALKTKDVVNITFVRANGDKIKTSGKVGDSLLDVVVNNNVDLDGFGACEGTLTCSTCHLIFKTSDFEKLPDKPGDEELDMLDLAYELTDTSRLGCQITLSKDMEGLEVHVPSTINDARAA
MAPPIT interaction score (CG13058; MAPPIT configuration: N-C): 0.365 | MAPPIT interaction score (CG13058; MAPPIT configuration: N-N): 0.0953

B5: CG5021 (protein)
chain: MASATVRNVPLLDDDTIPFGEEDEMRDPSRAGQKYTHPYVTFFHLFFRGAAILIYMFCGWFSDSFITSFVFVVLFLSADFWTVKNISGRLLVGLRWWNYVDDDGVSHWVFESKNSESYQSRVNKNEQRIFWLGLILCPVFWGLFFLFALFGLKFKWLLLVMIAIALNAANLYGYVKCNYGANKDLNSAATDFVKTQFFKNAVDIMTRPSGAPPPTNVRPTGVV
MAPPIT interaction score (CG13494): 0.956
